Reference: PubChem BioAssay (NCATS)
Inconclusive results are not listed. Calls of active or inactive are those of the source. Calls come from the whole dose curve; as a rule, active = well fitted inhibition curve with a large enough effect; inconclusive = small, poorly fitted or top-dose-only effect; inactive = flat fitted curve, though single readings scatter.

How the values were obtained:
Experiment in all cases: qHTS profiling for inhibitors of Plasmodium falciparum proliferation (AID 504749); note: nearly all actives have a fitted effect of over 60% in size
Details in all cases: P. falciparum in erythrocytes, SYBR Green DNA, 72 h; series mostly up to 28.7 µM
CP215 = tested on: CP215
In short: (§1)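 In a 72 h erythrocytic culture (37 C, humidified, 5% CO2) at 2.5% hematocrit and 0.3% starting parasitemia, compounds were tested; SYBR Green I in detergent lysis buffer stained parasite DNA overnight.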

CP247 = tested on: CP247
In short: as §1

CP262 = tested on: CP262
In short: as §1

CP266 = tested on: CP266
In short: as §1

CP237 = tested on: CP237
In short: as §1

CP238 = tested on: CP238
In short: as §1

CP260 = tested on: CP260
In short: as §1

CP268 = tested on: CP268
In short: as §1

CP269 = tested on: CP269
In short: as §1

CP286 = tested on: CP286
In short: as §1

CP291 = tested on: CP291
In short: as §1

CP297 = tested on: CP297
In short: as §1

CP305 = tested on: CP305
In short: as §1

CP250 = tested on: CP250
In short: as §1

CP315 = tested on: CP315
In short: as §1

CP325 = tested on: CP325
In short: as §1

CP217 = tested on: CP217
In short: as §1

CP252 = tested on: CP252
In short: as §1

CP256 = tested on: CP256
In short: as §1

CP265 = tested on: CP265
In short: as §1

Measured: Potency
Potency is the fitted concentration of half-maximal effect.

O=c1[nH]cc(F)c(=O)[nH]1
inactive: CP215 | CP262 | CP266
active: CP247 8.91 µM

O=C(Nc1ccc([N+](=O)[O-])cc1Cl)c1cc(Cl)ccc1O
inactive: CP238
active: CP215 0.536 µM | CP237 1.12 µM | CP260 2.82 µM | CP268 1.9 µM | CP269 1.2 µM | CP286 1.78 µM | CP291 1.2 µM | CP297 8.49 µM | CP305 2.13 µM

Clc1ccc2c(c1)C(N1CCNCC1)=Nc1ccccc1O2
inactive: CP250 | CP262 | CP266 | CP268 | CP269 | CP291 | CP305 | CP315 | CP325
active: CP237 7.08 µM

CC12CC3CC(C)(C1)CC(N)(C3)C2
not listed: CP237 | CP260 | CP297
inactive: all other assays above

CC(C)NCC(O)COc1ccc(CCOCC2CC2)cc1 (stereo unspecified)
not listed: CP260 | CP269 | CP265
inactive: all other assays above

COc1ccc2[nH]cc(CCNC(C)=O)c2c1
not listed: CP215 | CP315
inactive: all other assays above

O=C(c1ccc(F)cc1)C1CCN(CCn2c(=O)[nH]c3ccccc3c2=O)CC1
not listed: CP215 | CP247 | CP268 | CP286 | CP291 | CP305 | CP250
inactive: all other assays above

CN(C)C(=N)N=C(N)N
not listed: CP215 | CP262 | CP268 | CP269 | CP291 | CP297 | CP315
inactive: all other assays above

CN(C)CCOC(c1ccccc1)c1ccccc1
inactive: CP215 | CP217 | CP247 | CP250 | CP262 | CP266 | CP269 | CP315
active: CP260 5.62 µM

NC12CC3CC(CC(C3)C1)C2
not listed: CP237 | CP297 | CP256
inactive: all other assays above

CC#C[C@]1(O)CC[C@H]2[C@@H]3CCC4=CC(=O)CCC4=C3[C@@H](c3ccc(N(C)C)cc3)C[C@@]21C
active: CP215 12 µM | CP217 11.2 µM | CP237 11.2 µM | CP247 8.91 µM | CP268 16.9 µM | CP269 13.5 µM | CP291 16.9 µM | CP297 12 µM | CP305 12 µM

CCC1(c2ccccc2)C(=O)NCNC1=O
not listed: CP262 | CP260
inactive: all other assays above

O=C(c1ccc(OCCN2CCCCC2)cc1)c1c(-c2ccc(O)cc2)sc2cc(O)ccc12
inactive: CP262
active: CP215 19 µM | CP237 3.55 µM | CP247 7.08 µM | CP260 3.16 µM | CP268 10.7 µM | CP286 3.55 µM | CP297 12 µM | CP315 19 µM

Nc1nc2c(ncn2COC(CO)CO)c(=O)[nH]1
not listed: CP215 | CP266 | CP297
inactive: all other assays above

CC(C)(Oc1ccc(C2CC2(Cl)Cl)cc1)C(=O)O (stereo unspecified)
not listed: CP262
inactive: all other assays above

Cn1ccc2cc3c(cc21)CCN3C(=O)Nc1cccnc1
inactive: CP262

CC(C)C(=O)Nc1ccc([N+](=O)[O-])c(C(F)(F)F)c1
not listed: CP247
inactive: all other assays above

CN(C)CCC=C1c2ccccc2C=Cc2ccccc21
inactive: CP217 | CP237 | CP247 | CP250 | CP252 | CP260 | CP262 | CP265 | CP266 | CP315 | CP325

CC[C@@]1(O)C(=O)OCc2c1cc1n(c2=O)Cc2cc3c(CN(C)C)c(O)ccc3nc2-1
active: CP215 6.01 µM | CP237 8.91 µM | CP250 4.47 µM | CP260 6.31 µM | CP265 6.31 µM | CP286 5.62 µM | CP291 4.78 µM | CP297 7.57 µM
inactive: CP266

CC(COc1ccccc1)N(CCCl)Cc1ccccc1 (stereo unspecified)
active: CP237 11.2 µM
inactive: CP247 | CP250 | CP252 | CP256 | CP262 | CP266 | CP269 | CP305 | CP315 | CP325
